T cruzi growth-1: blocks T. cruzi growth in NIH3T3 culture. inhibition, % at 8.34 µM. T. cruzi beta-gal in NIH3T3, GalScreen luminescence, 90 h. hit rate 5.9% among 77,000. AID 624255;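 active = mean inhibition above about 93%, with at least 55% of replicates each passing it, limit read from the data, passing the limit was not always enough; inconclusive = only one of those two conditions holds; inactive = neither condition holds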
Pf Dd2 growth: P. falciparum Dd2 growth inhibition | activity change, % at 10 µM | AID 1159554 | SYBR Green, 72 h; hits give low values | hit rate 2.3% among 94,000; in the data active = activity change below about -80%; inconclusive = no clear call, values can overlap the other calls
C diff HTS: C. difficile growth inhibition; Clostridium difficile clinical isolate growth, OD600, 24 h; hits give low values; growth activity, negative = inhibition, % at 16 µg/mL (by protocol); hit rate 0.25% among 86,000;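 active = mean growth activity at or below -80% and every replicate also at or below -80%; inconclusive = mean at or below -80% but some replicate above -80%; inactive = mean growth activity above -80%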;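 note: 0% = DMSO wells and -100% = levofloxacin 16 µg/mL wells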
T cruzi growth-2: Trypanosoma cruzi proliferation inhibition; shares compounds with T cruzi growth-1; T. cruzi beta-gal in NIH3T3, GalScreen luminescence, 90 h; inhibition, % at 8.35 µM; hit rate 72% among 5,600;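 active = mean replicate inhibition above about 95% and at least 55% of replicates individually reaching it, limit read from the data; inconclusive = only one of the two criteria is met; inactive = neither criterion is met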
T cruzi growth-3: inhibitors of T. cruzi proliferation; shares compounds with T cruzi growth-1; T. cruzi beta-gal in NIH3T3, GalScreen luminescence, 90 h; inhibition, % at 2.09 µM; hit rate 21% among 5,600;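 active = mean inhibition above about 95%, with at least 55% of replicates also reaching it, limit read from the data; inconclusive = meets just one of the two conditions; inactive = meets neither condition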;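 note: plate controls were neutral control median for no effect and positive control median for full effect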
NIH3T3 tox: kills mouse NIH/3T3 fibroblasts; cytotoxicity (signal decrease), % at 8.35 µM; NIH/3T3 viability, CellTiter-Glo ATP luminescence, 90 h; shares compounds with T cruzi growth-1; AID 651742; hit rate 14% among 5,600;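 active = mean signal decrease across replicates above about 35% based on untreated-well scatter, with enough replicates individually passing, limit read from the data; inconclusive = no rule stated though some were filed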;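 note: 0% = median of neutral control wells and 100% = median of positive control wells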
3T3 cytotox 2: cytotoxicity in mouse NIH/3T3 fibroblasts | shares compounds with T cruzi growth-1 | NIH/3T3 viability, CellTiter-Glo ATP luminescence, 90 h | inhibition, % at 24.9 µM | hit rate 56% among 5,600 | AID 651744;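 active = mean loss of cell viability signal at or above a set limit, and enough replicates individually reaching it; inconclusive = meets only the mean limit or only the replicate share; inactive = meets neither condition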;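 note: 0% = median of neutral control wells and 100% = median of positive control wells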
An asterisk follows results filed as active. The list is not random: actives were taken first. Their share in the collection is about 6.7%.

Results for CCC(=O)N(C)C[C@H]1Oc2cc(Br)ccc2S(=O)(=O)N([C@@H](C)CO)C[C@@H]1C ?
Pf Dd2 growth: 15; C diff HTS: 1

How did O=S(=O)(Cc1ccccc1)N1CCCCN2[C@H](C1)[C@H](c1ccc(-c3cccnc3)cc1)[C@@H]2CO do in these assays?
T cruzi growth-1: 98*; Pf Dd2 growth: -44; C diff HTS: 1; T cruzi growth-2: 60; T cruzi growth-3: -7; NIH3T3 tox: -7; 3T3 cytotox 2: -17

How did CC=Cc1ccc2n(c1=O)C[C@H]1N[C@@H]2[C@@H](C(=O)NCc2ccc3c(c2)OCO3)[C@@H]1CO (mixture of isomers) do in these assays?
T cruzi growth-1: -2; C diff HTS: 2

How did C[C@@H]1CCCCO[C@@H](CN(C)Cc2ccncc2)[C@@H](C)CN([C@H](C)CO)C(=O)c2cc(NC(=O)C3CCCCC3)ccc2O1 do in these assays?
T cruzi growth-1: 26; C diff HTS: 3

Results for COc1ccc(NC(=O)Nc2ccc3c(c2)C(=O)N(C)C[C@H](OC)[C@@H](C)CN[C@H](C)CO3)cc1 ?
T cruzi growth-1: -19; Pf Dd2 growth: -4; C diff HTS: 4

What do the screens show for `C[C@@H]1CN([C@@H](C)CO)C(=O)Cc2cc(NC(=O)NC3CCCCC3)ccc2O[C@H]1CN(C)C(=O)Nc1ccc2c(c1)OCO2`?
T cruzi growth-1: 8; Pf Dd2 growth: -3; C diff HTS: 8

What do the screens show for `CNC(=O)C[C@@H]1CC[C@H]2[C@@H](COC[C@H](O)CN2C(=O)Nc2ccc(Cl)c(Cl)c2)O1`?
T cruzi growth-1: 32; Pf Dd2 growth: -4; C diff HTS: -4

What do the screens show for `O=C(C[C@@H]1CC[C@H]2[C@@H](COC[C@@H](O)CN2Cc2cc(F)ccc2F)O1)N[C@@H]1CCN(Cc2ccccc2)C1`?
T cruzi growth-1: 95; Pf Dd2 growth: -59; C diff HTS: 4

How did C[C@@H]1CN([C@@H](C)CO)C(=O)c2cccc(NS(=O)(=O)c3ccccc3)c2O[C@@H]1CN(C)Cc1ccc(Oc2ccccc2)cc1 do in these assays?
T cruzi growth-1: 39; Pf Dd2 growth: -63; C diff HTS: 44

How did O=C(NCC1CC1)[C@H]1[C@H](CO)[C@H]2Cn3c(ccc(-c4ccccc4)c3=O)[C@H]2N1Cc1cocn1 do in these assays?
T cruzi growth-1: 98*; Pf Dd2 growth: -12; C diff HTS: -3; T cruzi growth-2: -7; T cruzi growth-3: -3; NIH3T3 tox: -16; 3T3 cytotox 2: -23

What do the screens show for `CN1C(=O)c2cc(NC(=O)c3ccc(C#N)cc3)ccc2OC[C@H]2O[C@@H](CC(=O)NC3Cc4ccccc4C3)CC[C@@H]21`?
T cruzi growth-1: 30; Pf Dd2 growth: -22; C diff HTS: 6

How did C[C@H]1CN([C@@H](C)CO)C(=O)c2cc(C#CC3CCCC3)cnc2O[C@@H]1CN(C)S(=O)(=O)c1cccc(F)c1 do in these assays?
T cruzi growth-1: 120*; Pf Dd2 growth: -70; C diff HTS: -2; T cruzi growth-2: 105*; T cruzi growth-3: 48; NIH3T3 tox: 11; 3T3 cytotox 2: 83*

What do the screens show for `C[C@H](CO)N1C[C@H](C)[C@@H](CN(C)C(=O)Nc2ccc(C(F)(F)F)cc2)Oc2ccc(NC(=O)Nc3cccc4ccccc34)cc2C1=O`?
T cruzi growth-1: 50; Pf Dd2 growth: -18; C diff HTS: -4

Results for C[C@@H]1CN([C@@H](C)CO)C(=O)c2cc(NC(=O)Nc3ccc(C(F)(F)F)cc3)ccc2O[C@@H](C)CCCCO[C@@H]1CN(C)Cc1ccc(C(F)(F)F)cc1 ?
T cruzi growth-1: 95*; Pf Dd2 growth: -71; C diff HTS: 3; T cruzi growth-2: 102*; T cruzi growth-3: 105*; NIH3T3 tox: -4; 3T3 cytotox 2: -33

Results for C[C@@H]1CN([C@H](C)CO)S(=O)(=O)c2ccc(-c3ccc(F)cc3)cc2O[C@H]1CN(C)C(=O)Nc1ccccc1F ?
T cruzi growth-1: 55; Pf Dd2 growth: -55; C diff HTS: 12

How did COc1ccc(NC(=O)N2CCCCN3[C@H](C2)[C@@H](c2ccc(-c4ccccc4F)cc2)[C@@H]3CO)cc1 do in these assays?
T cruzi growth-1: 58; Pf Dd2 growth: -6; C diff HTS: 28

Results for Cc1noc(C)c1NC(=O)Nc1ccc2c(c1)C(=O)N(C)[C@@H]1CC[C@H](CC(=O)N[C@@H]3CCN(Cc4ccccc4)C3)O[C@@H]1CO2 ?
T cruzi growth-1: 27; Pf Dd2 growth: -21; C diff HTS: -9

How did CC=Cc1ccc2n(c1=O)C[C@H]1[C@H](CO)[C@@H](C(=O)NCc3ccccc3)[C@@H]2N1C (mixture of isomers) do in these assays?
T cruzi growth-1: 96*; Pf Dd2 growth: 8; C diff HTS: -3; T cruzi growth-2: 43; T cruzi growth-3: 19; NIH3T3 tox: 9; 3T3 cytotox 2: 5

What do the screens show for `C[C@@H]1CN([C@H](C)CO)C(=O)c2cccc(NC(=O)C3CCOCC3)c2O[C@@H]1CN(C)S(=O)(=O)c1cccs1`?
T cruzi growth-1: 93; Pf Dd2 growth: 26; C diff HTS: 1

Results for O=C(c1ccc(F)cc1)N1CCCCN2[C@@H](CO)[C@H](c3ccc(/C=C/c4ccccc4)cc3)[C@@H]2C1 ?
T cruzi growth-1: 112*; Pf Dd2 growth: -16; C diff HTS: 12; T cruzi growth-2: 95*; T cruzi growth-3: 76; NIH3T3 tox: 60*; 3T3 cytotox 2: 103*

What do the screens show for `O=C(CN1CCOCC1)N1CC[C@@H]2[C@H]1c1cc(-c3ccccc3)ccc1N[C@@H]2CO`?
T cruzi growth-1: inconclusive; Pf Dd2 growth: 7; C diff HTS: -11; T cruzi growth-2: 98*; T cruzi growth-3: 14; NIH3T3 tox: -17; 3T3 cytotox 2: 5

What do the screens show for `COc1ccc(-c2ccc([C@@H]3[C@@H](C#N)N[C@@H]3CO)cc2)cc1`?
T cruzi growth-1: 29; Pf Dd2 growth: 7; C diff HTS: -2

How did C[C@@H]1CN([C@H](C)CO)C(=O)c2cc(NS(C)(=O)=O)ccc2O[C@@H](C)CCCCO[C@H]1CN(C)C(=O)Nc1ccc2c(c1)OCO2 do in these assays?
T cruzi growth-1: -3; Pf Dd2 growth: -17; C diff HTS: 0

How did C[C@@H]1CN([C@@H](C)CO)C(=O)Cc2cc(NS(=O)(=O)c3cccs3)ccc2O[C@H]1CN(C)C do in these assays?
T cruzi growth-1: 4; Pf Dd2 growth: 3; C diff HTS: 0

High-throughput results deposited in PubChem BioAssay by Broad Institute.
